From PubChem
HP1b binding inh: blocks HP1-beta chromodomain binding to methylated histone tails | P83916 | AlphaScreen HP1-beta / biotin-H3K9me3 peptide binding | Potency, µM (top dose mostly 114 µM), actives largely listed as inhibitors | hit rate 0.56% among 390,000 | AID 540317; note: nearly all actives have a fitted effect of over 70% in size
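Compound inhibition of the preformed complex between 50 nM HP1-beta and 50 nM biotinylated H3K9me3 peptide was read by AlphaScreen. Buffer was PBS pH 7.4 with 0.01% Tween-20. Incubations ran 30 min at room temperature, with 10 ug/mL donor/acceptor beads.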
JMJD2A Tudor: blocks the human JMJD2A Tudor domain | O75164 | AlphaScreen JMJD2A-Tudor / H3K4me3 peptide binding | hit rate 4.4% among 390,000 | Potency, µM (series often up to 114 µM), most hits filed as inhibitors | AID 504339; note: nearly all actives have a fitted effect of over 50% in size
G9a inh: G9a (human) methyltransferase inhibition; Potency, µM (highest dose often 102 µM), usual class: inhibitors; AID 504332; hit rate 8.8% among 350,000; G9a H3K9 monomethylation, AlphaScreen, 2 h; note: nearly all actives have a fitted effect of over 75% in size
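Signal arises when biotinylated H3K9 peptide, once monomethylated, bridges streptavidin donor and antibody-captured acceptor beads. Enzyme at 20 nM was preincubated 15 min with test compounds; peptide 500 nM and SAM 20 uM then reacted for 2 h.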
BAZ2B inh: BAZ2B (human) inhibition | Q9UIF8 | AlphaScreen BAZ2B-H3K14Ac peptide displacement | Potency, µM (doses to about 114 µM), most hits filed as inhibitors | hit rate 4.4% among 360,000; note: nearly all actives have a fitted effect of over 60% in size
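AlphaScreen displacement: compounds (up to 110uM) incubated 30 min at room temperature with a preformed 50 nM BAZ2B/50 nM biotinylated H3K14Ac peptide complex in PBS pH 7.4 with Tween-20. Donor and acceptor beads at 10 ug/mL final added, 20 min light-protected before reading.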
Six1-Eya2 inh: Six1/Eya2 interaction inhibition; activity change, % (no concentration beside the values); AlphaScreen GST-Six1/His-Eya2 binding, biochemical; stronger effect = lower value; hit rate 0.56% among 360,000; AID 651725; Q15475+O00167; in the data active = activity change below about -65%; inconclusive = mostly about -30% to -63%
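AlphaScreen luminescence read after one hour at 37 °C in darkness. Pin-transferred compounds met GST-Six1 and His-Eya2 protein (5X stock 250 nM/500 nM) plus glutathione donor and Ni-chelate acceptor beads (5X, 50 ug/mL).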
CtBP-E1A blk: CtBP/E1A binding inhibition; activity change, % (test concentration not listed); AID 651724; hit rate 0.49% among 340,000; AlphaScreen GST-E1A/His-CtBP binding, 1536-well; stronger effect = lower value; in the data active = activity change below about -65%; inconclusive = mostly about -30% to -63%
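Steps: dispense buffer (Tris pH 8.0, NaCl 300 mM, TCEP 1 mM, BSA, Tween 20); add 5X protein mix (GST-E1A, His-CtBP, 125 nM each); pin 23 nL compound; 2 h at 37 °C, dark; add 5X beads (50 ug/mL); 1 h; read.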
Each line names hits and unclear results; the compound was inactive in the other large screens. A selection: hits, their analogues and other compounds. The true share with any hit is near 10%. Unless noted, calls come from the whole dose curve; as a rule, active = well fitted inhibition curve with a large enough effect; inconclusive = small, poorly fitted or top-dose-only effect; inactive = no such curve, though single readings can be large or run the other way.

O=C(Cn1nc(CNc2ccc(Br)cc2)[n+]2c1CCCCC2)c1ccc([N+](=O)[O-])cc1	G9a inh 70.8µM, BAZ2B inh inconclusive
CCC(C)c1ccc(OCC(=O)Nc2ccc(-c3nc4ncccc4o3)cc2)cc1 (stereo not drawn)	none (no result: Six1-Eya2 inh, CtBP-E1A blk)
O=C(CSc1nncs1)Nc1cc(S(=O)(=O)N2CCOCC2)ccc1N1CCCC1	G9a inh 35.5µM
Cc1ccc(C(=O)CSc2nnc(-c3cccs3)n2C)o1	G9a inh 50µM
Cc1cc(C)cc(-n2c(C)cc(C(=S)N3CCOCC3)c2C)c1	HP1b binding inh inconclusive, JMJD2A Tudor 56.2µM, G9a inh 4.47µM, BAZ2B inh 44.7µM
COc1ccc(OCC2CCNCC2)cc1	G9a inh 50µM
CC(C)CCn1c(SCC(N)=O)nc2c1c(=O)n(C)c(=O)n2C	none
COC(=O)c1cc2oc3ccccc3c2n1Cc1nc(-c2ccc(Cl)cc2)oc1C	none (no result: Six1-Eya2 inh, CtBP-E1A blk)
O=C(Oc1coc(CSc2ncccn2)cc1=O)c1ccccc1[N+](=O)[O-]	G9a inh inconclusive
CCN1CCN(S(=O)(=O)c2cccc(S(=O)(=O)N3CCOCC3)c2)CC1	none
CCCCC(=O)Nc1ccc(C(=O)NNC(=S)NC(=O)c2ccco2)cc1	G9a inh 25.1µM
N#CC(C#N)=C1C=C2C=C(N3CCCCC3)CCC2CC1 (stereo not drawn)	HP1b binding inh inconclusive, JMJD2A Tudor inconclusive, G9a inh inconclusive, BAZ2B inh 45µM
CCC(Oc1ccccc1F)C(=O)Nc1c(C(=O)c2ccccc2)oc2ccccc12 (stereo not drawn)	none (no result: Six1-Eya2 inh, CtBP-E1A blk)
COC(=O)CC1Oc2ccccc2-n2cc(-c3ccc(C)cc3)nc21 (stereo not drawn)	BAZ2B inh inconclusive (no result: Six1-Eya2 inh, CtBP-E1A blk)
CC1CC(NC(=O)Cc2ccc(Br)cc2)CC(C)(C)C1 (stereo not drawn)	JMJD2A Tudor 40µM
COC(=O)c1ccc(Oc2cc(C)nc(SC)n2)cc1	HP1b binding inh inconclusive, JMJD2A Tudor 28.2µM
Fc1ccc2[nH]c3c(NCc4ccco4)ncnc3c2c1	none (no result: G9a inh, BAZ2B inh, Six1-Eya2 inh, CtBP-E1A blk)
CCOc1ccccc1OCC(=O)NCc1ccco1	JMJD2A Tudor inconclusive, G9a inh inconclusive, BAZ2B inh inconclusive
Clc1ccc(OCCCNCc2ccccc2)c(Br)c1	JMJD2A Tudor 10µM, G9a inh 13µM, BAZ2B inh inconclusive
COc1cc(C)c(CNc2cc(C)cc(C)c2)cc1C	JMJD2A Tudor 89µM, G9a inh inconclusive, BAZ2B inh inconclusive
O=C(OCc1ccccc1)N1CCC2CC1c1cc(N3CCCCC3)ccc12 (stereo not drawn)	HP1b binding inh inconclusive, JMJD2A Tudor 28.2µM, Six1-Eya2 inh inconclusive, CtBP-E1A blk inconclusive (no result: G9a inh, BAZ2B inh)
Cn1c(SCC(=O)c2ccccc2)nnc1-c1ccncc1	none
CCc1nnc(NC(=O)CSCc2cc(=O)n3nc(C)sc3n2)s1	JMJD2A Tudor 18µM
Cc1ccc(C(=O)NC(=S)NNC(=O)c2cccc([N+](=O)[O-])c2)cc1	none (no result: G9a inh, CtBP-E1A blk)
Cc1oc2c(c(C)cc3oc(=O)c(CC(=O)NCc4ccc(F)cc4)c(C)c32)c1C	none (no result: Six1-Eya2 inh, CtBP-E1A blk)
Cc1cccc(NC(=O)CSc2nnc(CSc3nc(C)cc(C)n3)o2)c1	none
COc1ccc(OC)c(C2C3=C(N=C4SCC(=O)N42)c2ccccc2CC3)c1 (stereo not drawn)	JMJD2A Tudor inconclusive, G9a inh inconclusive, BAZ2B inh 50µM
COC(=O)c1cc(OC)c(OC)c(OC)c1NC(=O)c1cc(=O)n(C)c(=O)n1C	G9a inh 28µM (no result: Six1-Eya2 inh, CtBP-E1A blk)
Cc1c(NC(=O)CSc2ccc(Cl)cc2)c(=O)n(-c2ccccc2)n1C	G9a inh inconclusive (no result: CtBP-E1A blk)
Cc1cccnc1NC(=O)c1ccc(Br)o1	none
Cc1ccc(S(=O)(=O)Nc2cc(Cl)c(O)c3ncccc23)cc1	HP1b binding inh 79µM, JMJD2A Tudor 22µM, G9a inh 7.9µM, BAZ2B inh 8.9µM, Six1-Eya2 inh -90, CtBP-E1A blk -89
CC1=NN(c2ccccc2)C(=O)C1/C=C1/NC(=S)NC1=O (stereo not drawn)	G9a inh inconclusive
Cc1nc2c(cc1C(=O)N/N=C/c1ccc(O)c(O)c1)c(=O)n(C)c(=O)n2C	JMJD2A Tudor 35µM, G9a inh inconclusive, Six1-Eya2 inh inconclusive, CtBP-E1A blk inconclusive
OC(COC1CCCCC1)CN1CCCCC1 (stereo not drawn)	JMJD2A Tudor 79µM, G9a inh 7.9µM, BAZ2B inh 56µM
Nc1ncnc(N)c1NC(=O)c1ccc(OCc2ccccc2)cc1	none (no result: HP1b binding inh, JMJD2A Tudor, G9a inh, BAZ2B inh)
Cc1ccc(C(=O)Nc2ncccc2O)o1	JMJD2A Tudor 3.5µM, BAZ2B inh inconclusive
CS(=O)(=O)N(Cc1cccc(CN(C(C(=O)O)c2ccccc2)S(C)(=O)=O)c1)C(C(=O)O)c1ccccc1 (stereo not drawn)	G9a inh 32µM, BAZ2B inh inconclusive
Cc1ccn(CCC(=O)N2CCCC(N3CCN(c4ccccc4C)CC3)C2)n1 (stereo not drawn)	none (no result: HP1b binding inh, JMJD2A Tudor, G9a inh, BAZ2B inh)
Cc1c(OCC(=O)C(C)(C)C)ccc2c3c(c(=O)oc12)CCCC3	none
O=C(Nc1nc(=O)c2ccccc2s1)c1ccccc1	G9a inh inconclusive
COc1ccc2oc(=O)c(C(=O)Nc3ccc(C(=O)O)cc3)cc2c1	none (no result: Six1-Eya2 inh, CtBP-E1A blk)
C=CCn1c(=O)c2c(nc(-c3ccc(S(=O)(=O)O)cc3)n2C)n(C)c1=O	JMJD2A Tudor inconclusive, G9a inh 12µM (no result: BAZ2B inh)
